Among the data in PubChem BioAssay AID1486 (The Scripps Research Institute Molecular Screening Center, 2009) are inhibition values, retold here.

About 2,400 (1.1%) of roughly 220,000 compounds were called active.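 How the source made its calls: active means inhibition above a per-campaign cutoff, the mean inhibition of all tested compounds plus 3 SD (cut at about 27% in these data); inactive means the rest.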 Many of the other results were omitted from the sample, so actives are more common in it than they were.

This assay can be described thus: growth loss in parental Ba/F3 cells – cell-based, murine pro-B, CellTiter-Glo luminescence, counter-screen for JAK2V617F inhibitor project (AID 1486).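 Further: 0% = DMSO wells and 100% = JAK Inhibitor I control wells.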 To be noted: Ba/F3 parental viability, CellTiter-Glo ATP luminescence; at 5.6 µM; hits give high values. (ATP-based viability assays read luminescence as a measure of living cells.)
Turning to `CCN(CC)CCNCc1ccc(OCc2ccc(Cl)nc2)c(OC)c1`, the inhibition was 2.52% (inactive). Turning to `C=CCOCCN(C)C1=NS(=O)(=O)c2ccccc21`, the inhibition is 3.69% (inactive). For the molecule `Cc1ccc(/C=N/NC(=S)Nc2cccc(S(=O)(=O)N(C)C)c2)o1`, the inhibition was 2.16% (inactive). Then `CN1/C(=C\C=C2\N=C(c3ccc(F)cc3)OC2=O)C(C)(C)c2ccccc21`, with 30.4% (active); and `Cc1cc([N+](=O)[O-])ccc1NC(=O)c1ccc(NC(=O)C(C)C)cc1`, with 6.88% (inactive). As for `CCOc1ccc(-c2n[nH]c(C)c2-c2ccccn2)c(O)c1`, the inhibition was 5.9% (inactive).

With `COc1ccccc1NC1=NC2(CCCC2)N=C(N)N1`, the inhibition was 10.5% (inactive). Turning to `COC(=O)CCNC(=O)c1ccc2[nH]c(C)c(C)c2c1`, the inhibition was 3.29% (inactive).

As for `COc1cccc(OC)c1C(=O)Nc1ccc(N2CCCCC2)cc1`, the inhibition is 9.75% (inactive). Then `COc1ccc2nc(/N=C(\N)NC(=O)Nc3ccccc3)nc(C)c2c1`, with 31.6% (active). Consider `CN(Cc1ccccc1)C(=O)CCc1ccccc1`, for which the inhibition is 1.56% (inactive). Regarding `COc1ccc(NS(=O)(=O)c2ccc(NC(=O)c3ccc(N(C)S(C)(=O)=O)cc3)cc2)cc1`, the inhibition is 5.44% (inactive). Then `COc1cccc(CC2(CO)CCCN(Cc3nc(-c4cccs4)oc3C)C2)c1` (stereo not given), with 10.4% (inactive).

In the case of `O=C(NCC1CCCCC1)c1cc(S(=O)(=O)N2CCCCC2)ccc1N1CCOCC1`, the inhibition was 8.85% (inactive). Consider `COc1ccc(OCC(=O)NNC(=O)c2cccc(C)c2)cc1`, for which the inhibition was 1.18% (inactive). For the molecule `O=c1c2ccccc2nc2n1C(CSCc1cccc(C(F)(F)F)c1)CS2` (stereo not given), the inhibition is 17.3% (inactive).

Regarding `CN(C)/C(CN1CCCCC1)=C1\N=C(c2ccccc2)OC1=O`, the inhibition was 7.38% (inactive).

For the molecule `COc1cccc(C(=O)Nc2ccc(N3CCCC3)cc2)c1`, the inhibition was 45.8% (active).

In the case of `Cc1ccc2nc(Nc3ccccc3O)nc(-c3ccccc3)c2c1`, the inhibition is 2.87% (inactive).

Turning to `COc1ccc(Nc2oc(-c3ccccc3Cl)nc2C#N)cc1`, the inhibition is 29.4% (active). Then `CC(C)CC(=O)N1CCC(O)(CS(=O)(=O)Cc2ccccc2)CC1`, with 50.5% (active); and `O=C(O)CCCC(=O)Nc1ccc(Oc2cccc(C(F)(F)F)c2)nc1`, with -1.72% (inactive); and `CC1CCN(C(=O)c2ccc(S(=O)(=O)Cc3cc(F)ccc3F)c([N+](=O)[O-])c2)CC1`, with 2.51% (inactive). Take `COC(=O)Nc1nc2ccc(Sc3ccccc3)cc2[nH]1`: the inhibition was 76% (active). On to `Cn1ncc2c(NNC(=O)Cc3cccc4ccccc34)ncnc21`, for which the inhibition is 6.49% (inactive). `O=C1CCCCC1C(=O)c1ccccc1` (stereo not given): the inhibition was 0.06% (inactive). In the case of `Cc1ccc(C2CC(=O)NC(SCC(=O)OCc3ccccc3)=C2C#N)o1` (stereo not given), the inhibition is 2.62% (inactive).

On to `CCCCCc1ccc(-c2ccc(C(=O)O)cc2)nc1`, for which the inhibition was 6.06% (inactive). As for `COC(=O)c1ccc(Cc2ccccc2)o1`, the inhibition is 1.87% (inactive). Turning to `O=C(N/N=C/c1c[nH]c2ccccc12)c1cc2ccccc2o1`, the inhibition is -2.26% (inactive). On to `O=c1[nH]cnc2c1c(-c1ccccc1)cn2-c1ccc(F)cc1`, for which the inhibition was 5.71% (inactive). Then `Cc1c(C(=O)Nc2cccc(Cl)c2)cn2c(nc3ccccc32)c1C#N`, with 2.67% (inactive); and `O=C(O)c1cccnc1Sc1ncnc2sc3c(c12)CCC3`, with -7.35% (inactive); and `NS(=O)(=O)c1ccc(CNC(=O)c2cnccn2)cc1`, with -6.36% (inactive). Take `Cc1ccc(-c2cc(=O)c3ccc(Cl)cc3[nH]2)cc1`: the inhibition was -0.93% (inactive). Then `COC(=O)CNC(=O)c1ccccc1F`, with 3.61% (inactive). With `Nc1ccc(N=Nc2ccccc2Cl)c(N)n1`, the inhibition was -6.75% (inactive). As for `C=C(C)Cn1c(SCC(=O)NCc2ccco2)nc2sc3c(c2c1=O)CCC3`, the inhibition is 1.93% (inactive).

Consider `COc1ccc(NC(=O)/C(Cl)=C(/Cl)S(=O)Cc2ccc(C)cc2)cn1` (stereo not given), for which the inhibition was 103% (active). For `S=c1ccc2ccccc2[nH]1`, the inhibition is 2.2% (inactive).

`Cc1ccc(NC(=O)CN(C)CC(=O)Nc2cccc(F)c2)cc1[N+](=O)[O-]`: the inhibition is 27.9% (active). Then `CCOC(=O)/C(=N\Nc1ccccc1[N+](=O)[O-])c1csc(Nc2ccccc2)n1`, with 12% (inactive); and `Cc1cc(C)n(-c2cc(Oc3ccccc3)ncn2)n1`, with 4.63% (inactive); and `C/C(=N\NC(=O)c1cccnc1)c1ccc(-n2ccnc2)cc1`, with -0.08% (inactive). On to `CN(NC(=O)c1ccccc1F)c1nc(C(F)(F)F)nc2ccccc12`, for which the inhibition was 73.9% (active). `Cc1ccccc1OCC(=O)Nc1nc(C)c(C(=O)N(C)C)s1`: the inhibition is 7.55% (inactive). Then `Cc1cc(C(=O)CSc2nc(N)cc(=O)[nH]2)c(C)n1Cc1ccco1`, with 33.8% (active). Take `COc1ccccc1-c1nc(C#N)c(N2CCC(C(N)=O)CC2)o1`: the inhibition is 1.59% (inactive). For `CN1/C(=C\C(=O)c2cccnc2Cl)C(C)(C)c2ccccc21`, the inhibition was 5.33% (inactive). As to `COc1ccc2nc(Nc3nc4ccc(NC(C)=O)cc4s3)sc2c1`, the inhibition was 1.76% (inactive). In the case of `CCOc1ccc(N2C(=O)CC(N(O)c3ccccc3)C2=O)cc1` (stereo not given), the inhibition is -1.11% (inactive).

Consider `COc1cccc(Cn2cnc3c([N+](=O)[O-])c(C)c(C)cc32)c1`, for which the inhibition was 9.27% (inactive). As for `C=CCOC(=O)C1=C(C)NC(SCC(=O)OCC)=C(C#N)C1c1ccc(C)cc1` (stereo not given), the inhibition was 1.41% (inactive).

Take `c1cnn(-c2cc(N3CCOCC3)ncn2)c1`: the inhibition is 5.98% (inactive). Then `CCOC(=O)c1ccccc1NS(=O)(=O)c1ccc(OC)cc1`, with 5.36% (inactive); and `CN1CCN(C(=O)CCc2nc(-c3ccc(Cl)cc3)no2)CC1`, with 5.12% (inactive); and `CCc1cc(CNC(=O)CC2C(=O)NCCN2Cc2ccccc2C(F)(F)F)on1` (stereo not given), with 2.77% (inactive). In the case of `COC(=O)COc1ccc(S(=O)(=O)Nc2ccc(NC(C)=O)cc2)cc1`, the inhibition was 3.84% (inactive). On to `CCCc1ccc(C(=O)[C@@H]2[C@@H](C(C)=O)N3c4ccc(F)cc4C=C[C@@H]3[C@@]23C(=O)Nc2ccccc23)cc1`, for which the inhibition was -6.87% (inactive).

Regarding `COC(=O)C(C)NC(=O)COc1ccc2ccccc2c1` (stereo not given), the inhibition is 1.41% (inactive). Regarding `CCN(CC)c1ccc(/C=N/NC(=O)c2cnccn2)c(O)c1`, the inhibition is 34.4% (active).

With `COc1ccc(C(=O)C2CCCN(C(=O)c3cnsn3)C2)c(C)c1` (stereo not given), the inhibition was -0.94% (inactive). With `Cc1ccccc1NC(=O)CN1C(=O)N/C(=C\c2cccn2-c2cccc(C(=O)O)c2)C1=O`, the inhibition is 7.07% (inactive). As to `COc1cc(OC)cc(C(=O)NCC(=O)OCc2csc(-c3ccccc3)n2)c1`, the inhibition was 10.9% (inactive). With `CCOC(=O)C1(S(=O)(=O)c2ccccc2)CCN(Cc2ccccc2)CC1`, the inhibition is 8.01% (inactive). As to `Fc1ccc2[nH]c3c(N4CCN(Cc5ccc6c(c5)OCO6)CC4)ncnc3c2c1`, the inhibition is 43.4% (active). For the molecule `COC(=O)c1noc(C)c1-c1ccnn1C(=O)c1ccc(Cl)cc1`, the inhibition was -1.68% (inactive). As to `N#Cc1ccccc1NC(=O)c1cccc(COc2ccc(Cl)cc2Cl)c1`, the inhibition is 1.93% (inactive).

For the molecule `COc1ccc2nc(Nc3nc(-c4cc5ccccc5oc4=O)cs3)sc2c1`, the inhibition was 6.64% (inactive). As to `Cc1ccc(F)cc1NC(=O)Cc1nn(C)c(=O)c2ccccc12`, the inhibition was 37.3% (active).

Turning to `COc1ccccc1Nc1nc(N)nc(CN(C)C2CCCCC2)n1`, the inhibition is 0.48% (inactive). `C=CCNc1scc(-c2ccccc2)[n+]1CC=C`: the inhibition was 1.05% (inactive). With `Cc1ccc(OC(=O)c2c(C)nn(-c3ccccc3)c2C)cc1`, the inhibition was -2.11% (inactive). With `CCCCCCCCn1c2c(c(=N)c3c1CCC3)CCCC2`, the inhibition was 88.4% (active).

For the molecule `Cc1ccc(/C=N/NC(=O)CN2CCN(Cc3ccccc3)CC2)s1`, the inhibition was 0.65% (inactive). As to `C=CC[n+]1c(-c2ccc(C)cc2)csc1NNC(=O)Nc1ccccc1`, the inhibition is 57.4% (active). Then `O=C(CCCn1c(SCC(=O)c2ccc(F)cc2)nc2ccccc2c1=O)NCc1ccco1`, with 4.54% (inactive); and `COc1ccc(Nc2nc(-c3ccccc3)cs2)cc1`, with 4.08% (inactive).

For `NS(=O)(=O)c1ccc(NC(=S)NC(=O)c2cccc(Br)c2)cc1`, the inhibition was 7.4% (inactive). On to `CC(=O)c1ccc2c(c1)OCCOCCOc1ccc(C(C)=O)cc1OCCOCCO2`, for which the inhibition is 6.46% (inactive).

Regarding `COc1ccc(C2CC(=O)Nc3cc(C)c(C)cc32)c(OC)c1OC` (stereo not given), the inhibition is 3.54% (inactive). Take `Cc1ccc(OCC(=O)N/N=C\c2ccco2)c(C)c1`: the inhibition was -2.78% (inactive). For `O=C(COC(=O)CNC(=O)c1ccccc1F)NCC(F)(F)F`, the inhibition was 0.89% (inactive). Then `CC(NC(=O)c1cccc2ccccc12)c1ccc2c(c1)CCCC2` (stereo not given), with 46.5% (active); and `Nc1scc[n+]1Cc1cccc2cccnc12`, with -7.17% (inactive). Take `O=C(Cn1cnc2ccccc21)N/N=C/c1ccco1`: the inhibition was 1.87% (inactive). Take `Cc1ccc(C(C)C)cc1OCCN1CCCC1`: the inhibition is 5.38% (inactive). On to `C=CCNC(=S)N/N=C/c1ccc(C)s1`, for which the inhibition was -10.6% (inactive).

Regarding `CSC(=S)N/N=C/c1c[nH]c2ccccc12`, the inhibition was 3.36% (inactive). Take `O=C(Nc1cccc(F)c1)c1ccc(S(=O)(=O)N2CCCC2)cc1`: the inhibition was 7.79% (inactive).

What is called inhibition is the relative decrease from the control value, in per cent.
